Assay outcomes as filed in PubChem.
PLCb3 inh = blocks human PLC-beta3 enzyme activity; Q01970; Purified PLC-beta3, fluorogenic substrate, fluorescence; inhibition, % at 12.2 µM; 370,000 compounds, 0.18% hits; AID 720704; in the data active = inhibition above about 11%;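 note: 0% = median of compound wells on plate and 100% = full blocker control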
ADAM10 inh = inhibitors of human ADAM10; inhibition, % at 7 µM; O14672; recombinant ADAM10, EDANS/DABCYL FRET peptide cleavage, 3 h; 370,000 compounds, 0.62% hits;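 active = inhibition above a per-campaign cutoff equal to the mean of compounds falling between control-based bounds plus 3 SD, cut at about 20% in these data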;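 note: 0% = DMSO wells while the 100% control is not disclosed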
Target sequence (O14672 214-748 limits assumed): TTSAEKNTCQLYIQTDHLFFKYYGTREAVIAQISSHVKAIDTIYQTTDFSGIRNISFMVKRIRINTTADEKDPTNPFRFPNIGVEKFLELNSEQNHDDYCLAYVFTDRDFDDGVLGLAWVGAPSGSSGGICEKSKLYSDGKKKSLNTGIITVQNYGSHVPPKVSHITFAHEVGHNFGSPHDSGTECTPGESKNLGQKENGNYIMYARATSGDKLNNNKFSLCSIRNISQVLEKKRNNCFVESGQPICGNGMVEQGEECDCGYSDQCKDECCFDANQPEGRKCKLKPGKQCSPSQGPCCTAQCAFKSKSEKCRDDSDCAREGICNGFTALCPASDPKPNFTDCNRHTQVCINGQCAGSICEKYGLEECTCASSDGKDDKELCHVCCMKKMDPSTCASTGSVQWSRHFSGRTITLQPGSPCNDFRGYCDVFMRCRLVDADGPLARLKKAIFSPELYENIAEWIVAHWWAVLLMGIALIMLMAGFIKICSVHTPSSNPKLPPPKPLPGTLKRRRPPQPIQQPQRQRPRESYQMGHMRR
ADAM17 inh = inhibitors of human ADAM17. inhibition, % at 6.95 µM. 370,000 compounds, 0.83% hits. P78536. recombinant ADAM17, EDANS/DABCYL FRET peptide cleavage. AID 720648;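 active = inhibition above the mean of compounds lying between control limits plus 3 SD, set per campaign, cut at about 8.5% in these data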;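 note: 0% = DMSO-only wells as the low control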
Rce1 inh = inhibitors of yeast Ras-converting enzyme | yeast membranes, quenched prenylated peptide cleavage fluorescence | calls only | 290,000 compounds, 0.27% hits | AID 2563;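 active = fall in fluorescence gain of 50% or more versus controls, with final raw signal at or below 3038400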;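 note: plate controls were neutral control wells for no effect and wells lacking membranes for full effect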
PLC-gamma1 inh = inhibitors of human phospholipase C gamma1; purified PLC-gamma1, fluorogenic substrate, fluorescence; P19174; 370,000 compounds, 0.84% hits; inhibition, % at 12.2 µM
PLCgamma1 ctr = counter-screen for PLC-beta3 inhibitors: inhibitors of human PLC-gamma1; shares compounds with PLC-gamma1 inh; purified PLC-gamma1, fluorogenic substrate, fluorescence; inhibition, % at 12.3 µM; 3,300 compounds, 3.1% hits
PLCbeta3 conf = human PLC-beta3 inhibition, confirmation | shares compounds with PLC-gamma1 inh | purified PLC-beta3, fluorogenic substrate fluorescence | inhibition, % at 12.3 µM | 3,300 compounds, 1% hits | AID 743261; in the data active = inhibition above about 11%
* marks the source's active call; other numbers are inactive results; i = inactive; . = no result shown. In the library only some 2.1% were active in any assay of this set; here they are far more common. Cut-off read from the data, not from the text of the source, unless noted: active = inhibition above about 9.5%; inactive = the rest.

SMILES	PLCb3 inh	ADAM10 inh	ADAM17 inh	Rce1 inh	PLC-gamma1 inh	PLCgamma1 ctr	PLCbeta3 conf
COCCn1c(-c2ccccc2)nc(=S)c2c1CC(C)(C)OC2	-3	8	5	i	-1	.	.
CC1(C(=O)Nc2cccnc2)Cc2c(-c3cccc(C(F)(F)F)c3)ccnc2O1 (stereo unspecified)	5	-2	1	.	-1	.	.
COC(=O)c1cn(CC(=O)NCc2ccco2)c2ccccc12	5	-4	-4	i	13*	-5	-3
c1coc(CN2CN=C(Nc3nc4ccccc4s3)NC2)c1	3	-2	3	i	9.7*	1	3
CCC(=O)c1cn(CC(=O)NCc2ccco2)c2ccccc12	2	5	2	i	10.0*	-1	2
COc1ccc([N+](=O)[O-])cc1NC(=O)CCSCCc1ccccn1	-7	1	-4	i	-1	.	.
COc1cc(C(=O)NCC2(N(C)C)CCCCC2)ccc1OCc1ccccc1	7	3	3	i	13*	0	3
COc1ccccc1Cn1c(=S)[nH]c2cc(C(=O)N3CCCC(C)C3)ccc2c1=O (stereo unspecified)	-1	0	2	.	2	.	.
Cc1ccc(S(=O)(=O)N2CCCC2C(=O)Nc2nc3ccccc3s2)cc1 (stereo unspecified)	.	.	.	i	.	.	.
CCCC[C@@H]1C(=O)N2N=C(c3ccccc3)c3ccccc3[C@H]2N2N=C(c3ccccc3)c3ccccc3[C@@H]12	-26	-9	-2	.	-12	.	.
CC(C)(C)NCc1cc(Br)ccc1OCc1cccs1	2	8	1	i	4	.	.
COC(=O)C1=C(C)N(Cc2ccc(C(F)(F)F)cc2)C(=NCc2ccc(C(F)(F)F)cc2)NC1c1ccccc1C(F)(F)F (stereo unspecified)	4	2	1	.	-2	.	.
CCC(=O)N1CC2(CC(c3cccc(NC(=O)COc4ccc(Cl)cc4)c3)=NO2)C[C@@H]1C(N)=O (stereo partly specified)	.	.	.	i	.	.	.
CC1CCN(C(=S)Nc2ccc(SC(F)F)cc2)CC1	4	9	6	i	11*	-1	-5
COc1cc(C(N)=O)ccc1OCc1ccccc1	11*	3	4	i	7	-7	-2
O=C(N/N=C/c1ccc(OC(=O)c2ccccc2)cc1)c1cccc(O)c1	18*	6	-1	i	13*	11*	15*
O=C(N/N=C/c1ccc(F)cc1)c1ccccc1	2	2	1	i	-1	.	.
O=C(NC(=S)NCC1CCCO1)c1cccc([N+](=O)[O-])c1 (stereo unspecified)	12*	5	2	i	9.6*	-1	2
Cc1ccc(SCc2ccc(C(=O)Nc3cc([N+](=O)[O-])ccc3C)cc2)cc1	6	9	9	i	12*	-2	-1
Nc1nc(N)c(N=O)c(Nc2ccc(Cl)c(Cl)c2)n1	-2	8	-2	.	3	.	.
O=C(NCc1cccnc1)C1CC(c2cccc(Br)c2)=NO1 (stereo unspecified)	0	-2	-3	i	2	.	.
CCOC(=O)NC(=O)c1cn(Nc2ccccc2)c(=O)[nH]c1=O	-3	12	-3	i	10*	0	0
Cc1cc(Br)cn2c(Cc3cccc(F)c3)c(-c3ccco3)nc12	-22	-8	-3	.	-13	.	.
CC(C)CC(=O)Nc1c2c(nn1-c1ccc(F)cc1)CSC2	12*	-1	3	i	9	-7	-5
Cn1cccc1-c1nc2ccc(NC(=O)c3ccc([N+](=O)[O-])cc3)cc2[nH]1	9	7	-5	i	14*	2	5
SMILES	PLCb3 inh	ADAM10 inh	ADAM17 inh	Rce1 inh	PLC-gamma1 inh	PLCgamma1 ctr	PLCbeta3 conf
O=[N+]([O-])c1nccn1CC(O)CO (stereo unspecified)	8	-7	-6	.	10*	-2	2
Cc1cc([N+](=O)[O-])cc(/C=N\NC(=O)C2COc3ccccc3O2)c1O (stereo unspecified)	-5	6	1	i	-1	.	.
Cc1nccn1CCCNC(=O)c1nc(Cn2cc([N+](=O)[O-])cn2)no1	2	13	4	.	9.6*	9	2
CC(C)(C)NCc1ccccc1OCc1cccs1	11*	7	7	i	13*	-5	-3
Cc1cccc(Nc2nnc(SCc3cn4ccsc4n3)s2)c1	1	5	2	i	10*	1	-1
O=C(Cn1cc(C(=O)c2ccco2)c2ccccc21)NCc1ccco1	-8	-1	0	i	-4	.	.
